Whole data set: some 16,000 sequences, median “rpm ratio (pull-down/input)” near 0.94, cut for the highest 2% near 1.7. The sample holds the highest values, similar sequences and a random draw of the others, so the mix is not that of the screen.

For the experiment, the target named is T1, MBP-FoxP1dN (Mus musculus, UniProt P58462 326-579).
T1 sequence: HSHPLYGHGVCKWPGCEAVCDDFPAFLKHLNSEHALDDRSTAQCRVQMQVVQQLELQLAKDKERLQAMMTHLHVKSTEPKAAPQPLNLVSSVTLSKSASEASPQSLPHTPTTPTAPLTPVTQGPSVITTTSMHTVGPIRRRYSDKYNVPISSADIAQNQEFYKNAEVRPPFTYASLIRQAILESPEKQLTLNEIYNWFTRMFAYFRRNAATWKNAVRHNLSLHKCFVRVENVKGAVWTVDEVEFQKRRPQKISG
Briefly: PD-seq (MBP pull-down with sequencing); 20 mM Tris-HCl pH 7.5, 100 mM NaCl, 1.5 mM MgCl2, 0.4 uM protein, 0.1 uM dsDNA library, 30 min, room temperature, amylose pull-down; high values mean tight binding. As to conditions: protein: recombinant; tags: His6-MBP; chain copies: 2; dsDNA, one strand shown. In outline: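 A fragment of mouse FoxP3 or FoxP1 without its N-terminus, carrying a His6-MBP tag and produced in E. coli, was combined at 0.4 µM with a 0.1 µM degenerate double-stranded DNA library filled in with Klenow. The mixture sat for 30 min at room temperature in Tris pH 7.5 buffer containing NaCl and MgCl2. Protein–DNA complexes were captured on amylose resin, washed three times, and the DNA was freed with proteinase K, barcoded by PCR and sequenced on Illumina. Binding is expressed as reads-per-million enrichment of pull-down over input, with replicates pooled.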
As for “GATGATTGTTCTCCCAGCTGATGAATTTCCGTCGTCGAGTAAACAAATTTTCCTAATCTTTCTGTTCAAGCGCCATCTAC”, the binding signal was 0.841 RPM ratio (pull-down/input).

Consider “GATGATTGTTCTCCCAGCTGATGAATTGCGGCTATCGAGTAAACAAATTTTCCTAATCTTTCTGTTCAAGCGCCATCTAC”, for which the binding signal is 1.02 RPM ratio (pull-down/input).

Regarding “GATGATTGTTCTCCCAGCTGATGAATTTACCTCCTCGAGTAAACAAATTTTCCTAATCTTTCTGTTCAAGCGCCATCTAC”, the binding signal is 1.07 RPM ratio (pull-down/input).

On to “GATGATTGTTCTCCCAGCTGATGAATTATGTTATTCGAGTAAACAAATTTTCCTAATCTTTCTGTTCAAGCGCCATCTAC”, for which the binding signal is 2.18 RPM ratio (pull-down/input).

For “GATGATTGTTCTCCCAGCTGATGAATTATGTTGGTCGAGTAAACAAATTTTCCTAATCTTTCTGTTCAAGCGCCATCTAC”, the binding signal is 1.87 RPM ratio (pull-down/input).

With “GATGATTGTTCTCCCAGCTGATGAATTAGTGCGTTCGAGTAAACAAATTTTCCTAATCTTTCTGTTCAAGCGCCATCTAC”, the binding signal is 1.1 RPM ratio (pull-down/input).

“GATGATTGTTCTCCCAGCTGATGAATTATAAATATCGAGTAAACAAATTTTCCTAATCTTTCTGTTCAAGCGCCATCTAC”: the binding signal was 2.01 RPM ratio (pull-down/input).

For the sequence “GATGATTGTTCTCCCAGCTGATGAATTTGCAACATCGAGTAAACAAATTTTCCTAATCTTTCTGTTCAAGCGCCATCTAC”, the binding signal was 1.7 RPM ratio (pull-down/input).

As to “GATGATTGTTCTCCCAGCTGATGAATTTACAAAATCGAGTAAACAAATTTTCCTAATCTTTCTGTTCAAGCGCCATCTAC”, the binding signal is 1.74 RPM ratio (pull-down/input).

For “GATGATTGTTCTCCCAGCTGATGAATTCCGTACCTCGAGTAAACAAATTTTCCTAATCTTTCTGTTCAAGCGCCATCTAC”, the binding signal is 0.829 RPM ratio (pull-down/input).

As for “GATGATTGTTCTCCCAGCTGATGAATTATCTGATTCGAGTAAACAAATTTTCCTAATCTTTCTGTTCAAGCGCCATCTAC”, the binding signal was 0.984 RPM ratio (pull-down/input).

As for “GATGATTGTTCTCCCAGCTGATGAATTGTCACATTCGAGTAAACAAATTTTCCTAATCTTTCTGTTCAAGCGCCATCTAC”, the binding signal was 1.2 RPM ratio (pull-down/input).

Regarding “GATGATTGTTCTCCCAGCTGATGAATTCTCTGGCTCGAGTAAACAAATTTTCCTAATCTTTCTGTTCAAGCGCCATCTAC”, the binding signal was 0.769 RPM ratio (pull-down/input).

Regarding “GATGATTGTTCTCCCAGCTGATGAATTTATTGTATCGAGTAAACAAATTTTCCTAATCTTTCTGTTCAAGCGCCATCTAC”, the binding signal is 1.6 RPM ratio (pull-down/input).

As to “GATGATTGTTCTCCCAGCTGATGAATTTATTTTCTCGAGTAAACAAATTTTCCTAATCTTTCTGTTCAAGCGCCATCTAC”, the binding signal was 1.77 RPM ratio (pull-down/input).

Turning to “GATGATTGTTCTCCCAGCTGATGAATTCTGGACATCGAGTAAACAAATTTTCCTAATCTTTCTGTTCAAGCGCCATCTAC”, the binding signal was 0.937 RPM ratio (pull-down/input).

For “GATGATTGTTCTCCCAGCTGATGAATTTATTTAGTCGAGTAAACAAATTTTCCTAATCTTTCTGTTCAAGCGCCATCTAC”, the binding signal is 1.76 RPM ratio (pull-down/input).

For “GATGATTGTTCTCCCAGCTGATGAATTTTATAGGTCGAGTAAACAAATTTTCCTAATCTTTCTGTTCAAGCGCCATCTAC”, the binding signal was 0.796 RPM ratio (pull-down/input).

As for “GATGATTGTTCTCCCAGCTGATGAATTACCAACATCGAGTAAACAAATTTTCCTAATCTTTCTGTTCAAGCGCCATCTAC”, the binding signal was 1.94 RPM ratio (pull-down/input).

With “GATGATTGTTCTCCCAGCTGATGAATTTGTAAAATCGAGTAAACAAATTTTCCTAATCTTTCTGTTCAAGCGCCATCTAC”, the binding signal is 1.24 RPM ratio (pull-down/input).

With “GATGATTGTTCTCCCAGCTGATGAATTTTAGAGCTCGAGTAAACAAATTTTCCTAATCTTTCTGTTCAAGCGCCATCTAC”, the binding signal was 0.77 RPM ratio (pull-down/input).

“GATGATTGTTCTCCCAGCTGATGAATTAGCTTACTCGAGTAAACAAATTTTCCTAATCTTTCTGTTCAAGCGCCATCTAC”: the binding signal was 0.938 RPM ratio (pull-down/input).

(Values after publication PMC12820563, “FoxP3 forms a head-to-head dimer in vivo and stabilizes its multimerization on adjacent microsatellites”.)
